Assay outcomes (PubChem BioAssay)
Rows were chosen to be rich in hits. Some 14% of all compounds tested hit in one or more screens of this group.
HADH2 inh: qHTS Assay for Inhibitors of HADH2 (Hydroxyacyl-Coenzyme A Dehydrogenase, Type II) | 3-hydroxyacyl-CoA dehydrogenase type-2 (Homo sapiens), Q99714 | recombinant HADH2, NADH fluorescence, beta-hydroxybutyryl-CoA | Potency, µM (series often up to 57.1 µM), hits mostly inhibitors | hit rate 3.4% among 73,000 | AID 886, 2007; also: nearly all actives have a fitted effect of over 60% in size
Target sequence (Q99714 whole entry, looked up, one chain of several): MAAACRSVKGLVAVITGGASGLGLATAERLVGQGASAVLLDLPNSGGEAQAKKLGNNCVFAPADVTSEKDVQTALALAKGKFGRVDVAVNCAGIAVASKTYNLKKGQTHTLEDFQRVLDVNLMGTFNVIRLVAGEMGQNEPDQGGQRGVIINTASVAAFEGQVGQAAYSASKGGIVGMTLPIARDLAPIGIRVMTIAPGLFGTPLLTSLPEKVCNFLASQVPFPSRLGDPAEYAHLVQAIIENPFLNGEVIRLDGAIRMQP
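His-tagged recombinant enzyme from E. coli, 20 nM, preincubated 15 min RT with compound; reaction started with 1 mM NAD+ and 90 uM beta-hydroxybutyryl-CoA in 100 mM Tris-HCl pH 9.0. NADH fluorescence (ex 360/em 450) read over 4 min; last-minus-first difference.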
4-MU autofl: qHTS Assay for Spectroscopic Profiling in 4-MU Spectral Region; compound autofluorescence, 340/450 nm, 4-MU equivalents; stronger effect = higher value; hit rate 11% among 59,000; max dye-equivalent concentration, M; AID 589, 2007; in the data active = max dye-equivalent concentration above about 10 nM; inconclusive = mostly about 1.1 nM to 9.6 nM
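Compounds in 100 mM Tris, pH 8.0, incubated 15 min at room temperature, then fluorescence read at 340 nm excitation/450 nm emission. Signal converted to 4-MU dye-equivalent concentration using an on-plate six-point 4-MU standard curve.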
CRE Fsk mod: Cell signaling CRE-BLA (Fsk stim) | Potency, µM (titrated, usually from 38.2 µM), usual class: activators | CHO CRE-bla reporter (cAMP response element driving beta-lactamase), forskolin EC10, beta-lactamase ratio | hit rate 2.5% among 71,000; active = well fitted activation curve with a large enough effect in the signal ratio, with a control signal flat, not every such curve was filed as active; inconclusive = small, poorly fitted or top-dose-only effect, or effect the other way, or a change in a side signal; the % refers to the signal ratio
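Modulation of forskolin-driven signalling is measured in CHO cells carrying a CRE-controlled beta-lactamase reporter. Cells are stimulated with EC10 NKH 477 in the presence of titrated compound for 3 h at 37 °C, then loaded with CCF4 for 2 h at room temperature.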
HSD17B inh: qHTS Assay for Inhibitors of HSD17B4, hydroxysteroid (17-beta) dehydrogenase 4 | 3-hydroxyacyl-CoA dehydrogenase type-2 (Homo sapiens), Q99714 | recombinant HSD17B10, NADH fluorescence kinetic | Potency, µM (top dose mostly 57.1 µM), actives largely listed as inhibitors | hit rate 7.6% among 75,000 | AID 893, 2007;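 also: the protocol describes HADH2 (HSD17B10) and not the HSD17B4 of the title; nearly all actives have a fitted effect of over 70% in size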
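Activity followed as NADH fluorescence increase (ex 360, em 450 nm) every 30 seconds for 4 min, using final 90 uM beta-hydroxybutyryl CoA and 1 mM NAD+. Recombinant His-tagged enzyme, 20 nM, pH 9.0 Tris buffer, 15 min compound preincubation.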
A350 fluor: qHTS Assay for Spectroscopic Profiling in A350 Spectral Region; hit rate 11% among 59,000; Compound autofluorescence, 340/450 nm, Alexa 350 dye-equivalents; stronger effect = higher value; max dye-equivalent concentration, M; AID 590, 2007; in the data active = max dye-equivalent concentration above about 10 nM; inconclusive = mostly about 1.1 nM to 9.6 nM
AID923: qHTS Assay for Allosteric/Competitive Inhibitors of Caspase-1: Spectroscopic Profiling in AFC Spectral Region | compound fluorescence, AFC spectral region (405/520 nm) | Potency, µM (doses to about 57.5 µM), actives largely listed as activators | hit rate 1.1% among 75,000 | AID 923, 2007
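Titrations up to 57 uM read every 20 sec for 3 min (405/520 nm) with 50 nM caspase 1 and 5 uM Ac-WEHD-AFC, pH 7.5 HEPES buffer. Fluorescence-vs-time intercept gave baseline, scaled against on-plate AFC standard.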
Large screens that a line does not name were inactive; ! = not confirmed by another sample. Unless noted, calls follow the shape of the dose curve; as a rule, active = well fitted curve in the direction sought with a large enough effect; inconclusive = small, poorly fitted or top-dose-only effect, or another doubt; inactive = no such curve, though single readings can be large; an effect the other way counts as inactive or inconclusive.

Cc1ccccc1-c1nc(Nc2ccncc2)c2ccccc2n1	HADH2 inh inconclusive, CRE Fsk mod 4µM, HSD17B inh inconclusive
COCc1cc(C)nc2sc3c(=O)oc(C)nc3c12	none
O=C(O)c1cn(-c2ccccc2)nc1-c1ccncc1	HSD17B inh 25µM
COc1cc(C(=O)Nc2nnc(C)s2)cc(OC)c1OC	CRE Fsk mod inconclusive (no result: 4-MU autofl, A350 fluor)
CCOc1cc(C2NC(=O)NC(C)=C2C(=O)OC(C)CC)cc(Br)c1O (configuration not stated)	HADH2 inh inconclusive, CRE Fsk mod 10µM (no result: 4-MU autofl, A350 fluor)
Nc1c(C(=O)NCc2cccnc2)sc(=S)n1-c1ccccc1	HADH2 inh 16µM, HSD17B inh inconclusive (no result: 4-MU autofl, A350 fluor)
O=C(Nc1ccccc1)N1CC[C@@]2(CCCN(C(=O)c3ccncc3)C2)C1	none
O=c1[nH]c(=O)n(Cc2ccccc2)c2nc(-c3ccco3)cc(C(F)(F)F)c12	4-MU autofl 1.2e-06M, CRE Fsk mod 2.5µM, HSD17B inh 13µM, A350 fluor 1.6e-06M
COC(=O)c1oc2ccc(Br)cc2c1-n1cccc1	CRE Fsk mod inconclusive
Nc1ccc(F)cc1F	none (no result: 4-MU autofl, A350 fluor)
NS(=O)(=O)c1ccc(NC(=O)Nc2ccccc2F)cc1	none
COc1cc2c(cc1NC(=O)c1ccco1)CCCC2	CRE Fsk mod inconclusive (no result: 4-MU autofl, A350 fluor)
Nc1ncnc2c1c(-c1ccc(Oc3ccccc3)cc1)cn2C1CCCC1	HADH2 inh inconclusive, CRE Fsk mod inconclusive, HSD17B inh 31.6µM
COc1ccc(O[C@H]2C=C[C@@H](c3ccccc3)O[C@@H]2CON=C(C)C)cc1	none (no result: 4-MU autofl, CRE Fsk mod, A350 fluor)
COc1ccc(CNc2nc(-c3ccc(C(=O)N(C)C)cc3)nc3ccccc23)c(OC)c1	HADH2 inh inconclusive, CRE Fsk mod 1µM, HSD17B inh 32µM
Cc1ccc2c(C(=O)CN3CCCCC3CCO)c(C)[nH]c2c1 (configuration not stated)	none
CN1CCN(c2nc(-c3cccc(NS(C)(=O)=O)c3)nc3ccccc23)CC1	CRE Fsk mod inconclusive
C[C@@H](CCCCC(=O)Nc1ccc(C(F)(F)F)cc1)NCCc1cnc[nH]1	none (no result: 4-MU autofl, A350 fluor)
Oc1ccc2cccnc2c1	4-MU autofl 1.35e-08M, CRE Fsk mod inconclusive, A350 fluor 1.85e-08M, AID923 15.8µM
O=c1c(-c2ccc(F)c(F)c2)nc2cncnc2n1Cc1ccccc1	CRE Fsk mod inconclusive
COCCn1c(C)cc(C(=O)CN2C(=O)NC3(CCCCCCC3)C2=O)c1C	none
COC(=O)[C@@H]1C[C@H]1[C@@H](N)c1ccccc1	HSD17B inh inconclusive (no result: 4-MU autofl, A350 fluor)
COC(=O)c1ccc(OC(=O)c2ccc(OCc3c(C)noc3C)c(OC)c2)cc1	4-MU autofl 1.86e-07M, A350 fluor 2.93e-07M
C=CC[C@@H]1C=C[C@@H](O/N=C(/C)CCC(=O)OC[C@@H]2O[C@H](c3ccccc3)C=C[C@@H]2Oc2ccc(OC)cc2)[C@@H](CO)O1	none (no result: 4-MU autofl, CRE Fsk mod, A350 fluor)
COc1ccc(CNc2nc(-c3ccc(N(C)C)cc3)nc3ccccc23)c(OC)c1	HADH2 inh 3.2µM, CRE Fsk mod inconclusive, HSD17B inh 3.2µM, A350 fluor inconclusive
NC(=O)NCC(N)C(=O)O (configuration not stated)	none (no result: HADH2 inh, 4-MU autofl, CRE Fsk mod, A350 fluor)
N#CC(C(=O)OCc1ccccc1)c1nc2ccccc2nc1N1CCOCC1 (configuration not stated)	CRE Fsk mod inconclusive, A350 fluor inconclusive
O=C(OC1Cc2c(O)cc(O)cc2OC1c1cc(O)c(O)c(O)c1-c1c(C2Oc3cc(O)cc(O)c3CC2OC(=O)c2cc(O)c(O)c(O)c2)cc(O)c(O)c1O)c1cc(O)c(O)c(O)c1 (configuration not stated)	HSD17B inh 7.9µM (no result: HADH2 inh, 4-MU autofl, CRE Fsk mod, A350 fluor)
COC(=O)Nc1nc2ccc(SC(C)C)cc2[nH]1	4-MU autofl inconclusive, CRE Fsk mod inconclusive, A350 fluor inconclusive
OCCN(CCO)c1ncnc2nc[nH]c12	none
Cc1cccc(NC(=O)c2cc(N3CCOCC3)nc3ccccc23)c1	4-MU autofl 9.3e-08M, A350 fluor 1.1e-07M (no result: HADH2 inh, CRE Fsk mod, HSD17B inh, AID923)
